PubChem BioAssay (NCI)
The panel holds about 79,000 compounds, 15% with a hit somewhere; the sample as a whole holds those more often. Calls of active or inactive are those of the source. Cut-off read from the data, not from the text of the source: active = growth inhibition above about 70%; inactive = the rest.

What was measured:
[1] = NCI Yeast Anticancer Drug Screen. Data for the rad52 strain (AID 147);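 note: 0% = growth of vehicle-treated control cultures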; details: S. cerevisiae rad52 mutant growth inhibition, hits give high values
Summary of the method: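 Inhibition of yeast growth, referenced to vehicle controls, was the measured output for a strain with defective DNA damage repair.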

[2] = NCI Yeast Anticancer Drug Screen. Data for the rad50EPP+ strain (AID 151);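 note: 0% = growth of vehicle-treated control cultures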; details: S. cerevisiae rad50 mutant strain, hits give high values
Summary of the method: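 Genetically defined yeast (rad50EPP+, DNA damage repair alteration) is grown with compound, and inhibition of growth is expressed relative to vehicle-treated controls.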

[3] = NCI Yeast Anticancer Drug Screen. Data for the mgt1 strain (AID 153); details: S. cerevisiae mgt1 mutant growth inhibition, hits give high values
Summary of the method: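 In the mgt1 strain, test compounds were added and growth inhibition was determined relative to vehicle-treated controls.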

[4] = NCI Yeast Anticancer Drug Screen. Data for the rad50 strain (AID 155);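 note: 0% = growth of vehicle-only cultures of the same strain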; details: S. cerevisiae rad50 strain growth inhibition, hits give high values
Summary of the method: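 Growth of the mutant yeast was measured after compound exposure and referenced to vehicle-treated cultures.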

[5] = NCI Yeast Anticancer Drug Screen. Data for the mec2-1 strain (AID 157); details: S. cerevisiae mec2-1 strain, hits give high values
Summary of the method: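 Each compound was tested on mec2-1 yeast, a strain altered in DNA damage repair or cell cycle control. Growth inhibition is reported relative to vehicle.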

[6] = NCI Yeast Anticancer Drug Screen. Data for the rad14 strain (AID 159);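 note: 0% = growth of vehicle-treated control cultures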; details: S. cerevisiae rad14 strain growth inhibition, hits give high values
Summary of the method: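 Here, inhibition of yeast growth was measured after compound exposure, using a strain with a genetic defect in DNA damage repair and vehicle-treated cultures as the reference.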

[7] = NCI Yeast Anticancer Drug Screen. Data for the sgs1 mgt1 strain (AID 161);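 note: 0% = growth of cultures given vehicle only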; details: S. cerevisiae sgs1 mgt1 strain, hits give high values
Summary of the method: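 Test agents were incubated with a DNA-repair-mutant yeast strain. Growth was then read and compared against vehicle-treated controls.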

[8] = NCI Yeast Anticancer Drug Screen. Data for the CLN2oe strain (AID 163);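 note: 0% = growth of vehicle-only control cultures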; details: S. cerevisiae CLN2oe strain, hits give high values
Summary of the method: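 First, the altered yeast strain was treated with each compound; second, its growth was measured; finally, inhibition was derived by comparison with vehicle controls.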

[9] = NCI Yeast Anticancer Drug Screen. Data for the cln2 rad14 strain (AID 165);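 note: 0% = growth equal to vehicle treated cultures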; details: S. cerevisiae cln2 rad14 strain, hits give high values
Summary of the method: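 Test compounds were added to cln2 rad14 yeast cultures; inhibition of growth was then determined by comparison with vehicle treatment.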

[10] = NCI Yeast Anticancer Drug Screen. Data for the bub3 strain (AID 167); details: S. cerevisiae bub3 mutant strain, hits give high values
Summary of the method: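 Whole-cell yeast assay. The mutant strain was incubated with compounds, and growth inhibition was determined by comparison with vehicle-treated cells.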

[11] = NCI Yeast Anticancer Drug Screen. Data for the wt2 strain (AID 169);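 note: 0% = growth of vehicle-treated yeast cultures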; details: S. cerevisiae wt2 strain growth inhibition, hits give high values
Summary of the method: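 The panel's yeast strains carry defined changes in DNA repair or cell cycle genes. Each strain is grown with compound, and growth loss is scored relative to vehicle.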

[12] = NCI Yeast Anticancer Drug Screen. Data for the mlh1 strain (AID 171);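 note: 0% = growth of vehicle-treated control cultures of the same strain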; details: S. cerevisiae mlh1 strain growth inhibition, hits give high values
Summary of the method: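 Inhibition values reflect reduced yeast growth in the presence of compound, referenced to vehicle controls, using a strain chosen for its alteration in DNA repair or cell cycle control.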

[13] = NCI Yeast Anticancer Drug Screen. Data for the sgs1 strain (AID 173);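 note: 0% = growth of vehicle-only control cultures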; details: S. cerevisiae sgs1 mutant, hits give high values
Summary of the method: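 Vehicle-treated cultures served as reference for growth inhibition of a yeast strain altered in DNA damage repair or cell cycle control after compound exposure.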

[14] = NCI Yeast Anticancer Drug Screen. Data for the mlh1 rad18 strain (AID 175); details: S. cerevisiae mlh1 rad18 strain growth inhibition, hits give high values
Summary of the method: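 Inhibition values reflect reduced growth of mutant yeast versus vehicle-treated controls following compound exposure; the mutations affect DNA damage repair.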

[15] = NCI Yeast Anticancer Drug Screen. Data for the rad18 strain (AID 177); details: S. cerevisiae rad18 mutant growth inhibition, hits give high values
Summary of the method: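 Steps: expose repair-mutant yeast to compound; measure growth; express as inhibition relative to vehicle control.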

[16] = at 5.0 µM (retest, dose inferred, filed as 0.5)
[17] = at 50.0 µM (retest, dose inferred, filed as 5.0)

Measured: growth inhibition

C=COC(=O)N[C@H]1CCc2cc(OC)c(OC)c(OC)c2-c2ccc(SC)c(=O)cc21
inactive: [1]; at 1.2 µM -2% | [1]; at 3.7 µM 1% | [1]; at 11.0 µM 6% | [1]; at 33.0 µM 14% | [2]; at 1.2 µM -8% | [2]; at 3.7 µM -2% | [2]; at 11.0 µM -3% | [2]; at 33.0 µM -6% | [2]; at 100.0 µM -2% | [3]; at 1.2 µM -5% | [3]; at 3.7 µM -8% | [3]; at 11.0 µM -4% | [3]; at 33.0 µM 13% | [3]; at 100.0 µM 64% | [4]; at 1.2 µM 1% | [4]; at 3.7 µM 4% | [4]; [16] -6% | [4]; at 11.0 µM 10% | [4]; at 33.0 µM 20% | [4]; [17] 34% | [4]; at 50.0 µM 38.5% | [5]; at 1.2 µM -5% | [5]; at 3.7 µM -4% | [5]; [16] -9% | [5]; at 11.0 µM -5% | [5]; at 33.0 µM 2% | [5]; [17] 41% | [5]; at 50.0 µM 30.9% | [6]; at 1.2 µM -1% | [6]; at 3.7 µM -1% | [6]; at 11.0 µM 6% | [6]; at 33.0 µM 19% | [7]; [16] -9% | [7]; [17] 42% | [7]; at 50.0 µM 38% | [8]; at 1.2 µM -4% | [8]; at 3.7 µM -2% | [8]; at 11.0 µM -12% | [8]; at 33.0 µM -10% | [9]; [16] 3% | [9]; [17] 6% | [9]; at 50.0 µM 20.4% | [10]; at 1.2 µM -3% | [10]; at 3.7 µM -6% | [10]; [16] -3% | [10]; at 11.0 µM -6% | [10]; at 33.0 µM 4% | [10]; [17] 67% | [10]; at 50.0 µM 34.2% | [10]; at 100.0 µM 58% | [11]; at 1.2 µM -3% | [11]; at 3.7 µM -4% | [11]; at 11.0 µM -3% | [11]; at 33.0 µM 1% | [12]; at 1.2 µM 1% | [12]; at 3.7 µM -1% | [12]; at 11.0 µM 0% | [12]; at 33.0 µM 12% | [13]; at 1.2 µM -2% | [13]; at 3.7 µM -3% | [13]; at 11.0 µM 1% | [13]; at 33.0 µM 14% | [14]; [16] -8% | [14]; [17] 30% | [14]; at 50.0 µM 29.1% | [15]; at 1.2 µM -2% | [15]; at 3.7 µM 0% | [15]; at 11.0 µM 3% | [15]; at 33.0 µM 13%
active: [1]; at 100.0 µM 75% | [4]; at 100.0 µM 88% | [5]; at 100.0 µM 73% | [6]; at 100.0 µM 93% | [8]; at 100.0 µM 80% | [11]; at 100.0 µM 76% | [12]; at 100.0 µM 84% | [13]; at 100.0 µM 73% | [15]; at 100.0 µM 75%
